Source: PubChem BioAssay
Shown are actives, neighbours in structure and some others; about 2.3% of the full set was active somewhere.
MCL1-BIM inh = inhibitors of MCL1 binding to BIM-BH3, primary screen, biochemical, fluorescence polarization. Induced myeloid leukemia cell differentiation protein Mcl-1 (Homo sapiens), Q07820. GST-MCL1 / FITC-Bim-BH3 fluorescence polarization. inhibition, % at 10.9 µM. 320,000 compounds, 0.68% hits;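 active means inhibition above the mean inhibition of all tested compounds plus 3 SD, set per campaign, cut at about 40% in these data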;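 further: 0% = DMSO wells and 100% = unlabeled Bim-BH3 peptide control; higher means more loss of mP so more displacement of Bim peptide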
Target sequence (Q07820 whole entry, looked up): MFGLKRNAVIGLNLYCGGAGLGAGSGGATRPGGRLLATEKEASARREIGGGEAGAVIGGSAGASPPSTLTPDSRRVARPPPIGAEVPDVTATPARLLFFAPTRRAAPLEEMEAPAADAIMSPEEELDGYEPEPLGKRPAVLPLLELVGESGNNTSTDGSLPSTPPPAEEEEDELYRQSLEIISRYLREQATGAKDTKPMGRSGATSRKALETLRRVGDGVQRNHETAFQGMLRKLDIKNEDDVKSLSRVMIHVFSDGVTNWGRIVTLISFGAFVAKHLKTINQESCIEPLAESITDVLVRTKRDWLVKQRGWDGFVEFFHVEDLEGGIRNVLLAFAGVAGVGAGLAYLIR
GLD-1 TGE inh = GLD-1/TGE RNA complex disruptors, primary screen, biochemical, fluorescence polarization. Female germline-specific tumor suppressor gld-1 (Caenorhabditis elegans), Q17339. purified GLD-1 + fluorescein TGE RNA. inhibition, % at 5.96 µM. 320,000 compounds, 0.44% hits;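 active means percent inhibition above a per-plate cutoff, the plate mean of test compounds plus 3 SD, cut at about 30% in these data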;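 further: 0% = DMSO wells with GLD-1 and probe and 100% = wells lacking GLD-1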
Mcl1 Bid PPI = Mcl-1/Bid binding inhibitors, primary screen, biochemical, TR-FRET, 1536-well; Induced myeloid leukemia cell differentiation protein Mcl-1 (Homo sapiens), Q07820; TR-FRET Mcl-1/Bid-Dy647 peptide binding; inhibition, % at 21.7 µM; 220,000 compounds, 0.97% hits; AID 1021, 2008;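 active means compounds that cut the binding signal by more than half at the single screening dose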;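 further: His-tagged Mcl-1 with europium anti-His antibody binding Bid BH3 peptide; 0% = Mcl-1 plus peptide wells and 100% = peptide-only wells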
Bim-Mcl-1 = inhibitors of Bim peptide binding to Mcl-1, primary screen, biochemical, bead-based flow cytometry, multiplex | Induced myeloid leukemia cell differentiation protein Mcl-1 (Homo sapiens), Q07820 | Bim peptide-Mcl-1 binding | inhibition, % at 10 µM | 190,000 compounds, 0.1% hits | AID 1009, 2008; in the data active means inhibition above about 40%;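 further: 0% = no compound tracer wells and 100% = peptide blocker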
Mcl1-Noxa inh = Mcl-1/Noxa binding inhibitors, primary screen, biochemical, TR-FRET, 1536-well; TR-FRET Mcl-1/Noxa peptide binding, 2 h; Induced myeloid leukemia cell differentiation protein Mcl-1 (Homo sapiens), Q07820; 220,000 compounds, 1.5% hits; inhibition, % at 21.7 µM;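 active means compounds that cut the protein-peptide binding signal by more than 50% relative to plate controls in a single-dose test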;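 further: His-tagged Mcl-1 with rhodamine Noxa BH3 peptide and terbium anti-His antibody; 0% = Mcl-1 plus Noxa peptide wells and 100% = peptide-only wells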
BCLXL inh = inhibitors of human Bcl-xL, primary screen, biochemical, fluorescence polarization, HTS; Bcl-2-like protein 1 (Homo sapiens), Q07817; inhibition, % at 10.9 µM; 320,000 compounds, 0.7% hits; GST-Bcl-xL / FITC-Bim BH3 peptide fluorescence polarization; AID 2129, 2009;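 active means inhibition above the mean of all tested compounds plus 3 SD, cutoff set per campaign, cut at about 30% in these data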;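 further: 0% = DMSO wells and 100% = unlabeled Bim-BH3 peptide competitor; inhibitors lower millipolarization by displacing the labeled peptide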
Target sequence (Q07817 whole entry, looked up): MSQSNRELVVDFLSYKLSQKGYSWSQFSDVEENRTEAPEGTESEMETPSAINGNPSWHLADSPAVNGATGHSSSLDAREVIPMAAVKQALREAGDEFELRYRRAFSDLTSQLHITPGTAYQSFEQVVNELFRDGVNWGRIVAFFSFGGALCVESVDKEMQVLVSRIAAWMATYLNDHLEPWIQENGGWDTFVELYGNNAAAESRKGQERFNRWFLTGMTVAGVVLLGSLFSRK
Active calls of the source: *; / = not tested or not shown.

SMILES	MCL1-BIM inh	GLD-1 TGE inh	Mcl1 Bid PPI	Bim-Mcl-1	Mcl1-Noxa inh	BCLXL inh
COC(=O)c1c(NC(=O)Cc2cccs2)sc2c1CCCC2	15	7	22	-6	80*	4
COc1ccc(S(=O)(=O)Cc2ccc(C(=O)NC3CCCCCC3)o2)cc1	-3	2	/	/	/	-2
Nc1c(S(=O)(=O)c2cccc(Cl)c2)c2nc3ccccc3nc2n1/N=C/c1ccc(O)c(O)c1	13	3	-12	13	64*	5
O=S1(=O)c2ccccc2N=NN1Cc1ccc(Cl)cc1	10	4	40	0	53*	9
Cc1c(CN2CCCCC2)c(O)n(CCCO)c(=O)c1C#N	35	27	-6	0	29	35*
O=C(COC(=O)Cc1ccc([N+](=O)[O-])cc1)NCc1ccc2c(c1)OCO2	/	-1	/	/	/	/
Cc1c(NC(=O)CN2C(=O)NC(C)(c3ccc(Cl)cc3)C2=O)c(=O)n(-c2ccccc2)n1C (centres undefined)	-5	9	/	/	/	-3
CC1CCN(C(c2ccc(N(C)C)cc2)c2nnnn2Cc2ccc(F)cc2)CC1 (centres undefined)	1	0	-49	-1	18	2
CCCCCCc1ccc(N2C[C@H](C)[C@@H](CC(=O)NCc3ccccc3)C2=O)cc1	5	41*	/	/	/	7
CC1(OC(=O)C2CCCC2)C(=O)C=C2C=C(c3ccsc3)N(Cc3ccco3)C=C2C1=O (centres undefined)	38	12	-60	/	25	34*
CN(CC(=O)Nc1ccc(F)cc1)C(=O)CCc1nc2ccccc2c(=O)[nH]1	6	0	/	/	/	12
O=C1c2cccc3c(N4CCCCC4)ccc(c23)C(=O)N1CCO	27	-3	-7	0	-35	49*
CCCCN(C(=O)C1CC(=O)N(c2ccc(OC)cc2OC)C1)c1c(N)n(CC(C)C)c(=O)[nH]c1=O (centres undefined)	-27	-1	/	/	/	-5
COc1ccc(C(=O)Nc2ccc(N3CCCC3)cc2)cc1	12	-7	-47	-2	86*	15
CCN(CC)c1ccc(NC(=O)/C=C\c2ccccc2Cl)cc1	9	-8	29	0	91*	-3
Cc1onc(-c2ccccc2)c1C(=O)Nc1cccc(S(=O)(=O)N2CCCCC2)c1	/	3	/	/	/	/
COc1cccc(CN2c3ccc(Br)cc3C(=O)CS2(=O)=O)c1	12	8	/	/	/	6
Cc1ccc(-n2nc(-c3cccnc3)cc2C(=O)N2CCOCC2)c(C)c1	9	-3	-18	-1	9	7
CC(=O)C1=C(C)NC(=S)NC1c1cc([N+](=O)[O-])ccc1O (centres undefined)	9	-3	-112	/	1	5
Cc1ccc(S(=O)(=O)N2CCCN(C)c3nc4ccccc4nc32)cc1	32	18	/	/	/	38*
CCCCn1c(SCC(=O)NCCOC)nc2ccc(N3CCOCC3)cc2c1=O	16	1	-34	-3	89*	12
COc1ccc(CCNC(=O)Cc2ccc(OC)c(OC)c2)cc1OC	1	4	23	3	-18	3
COc1ccc(-c2nc3ccccc3nc2-c2ccccc2)cc1	7	-10	6	-1	0	2
O=C(NCCCc1ccccc1)c1cc(COc2ccc(F)cc2Cl)on1	34	14	/	/	/	35*
COc1cc(OC)cc(C(=O)NCC(=O)OCC(=O)N2c3ccccc3NC(=O)C2(C)C)c1	2	-5	-10	-1	10	0
SMILES	MCL1-BIM inh	GLD-1 TGE inh	Mcl1 Bid PPI	Bim-Mcl-1	Mcl1-Noxa inh	BCLXL inh
O=C1NCCCC2c3c(cc(Br)c(O)c3Br)OC12N1CCOCC1 (centres undefined)	-3	-1	-22	-2	62*	4
O=S(=O)(Cc1ccccc1Cl)NCCc1ccc(F)cc1	4	3	/	/	/	4
CC(=O)c1cccc(NC(=O)C2CCN(C(=O)c3ccc([N+](=O)[O-])cc3)CC2)c1	2	1	73*	-2	9	2
O=C(C1CCN(CC2CC=CCC2)CC1)N(CCc1ccccc1)Cc1ccccc1 (centres undefined)	6	4	74*	-1	25	-3
COCCN(Cc1cc2ccc(C)cc2[nH]c1=O)S(=O)(=O)c1ccccc1	-1	1	/	/	/	1
O=C(N/N=C/c1cc2cc3c(cc2nc1Cl)OCCO3)c1ccccc1O	-6	1	60*	-51	71*	-4
CC1(C)N=C(N)N=C(N)N1c1ccc(Oc2ccc(Cl)cc2)c(Cl)c1	7	-4	/	/	/	5
CCCCN1CC(=O)N2[C@H]3c4ccc(OC)cc4OC[C@@H]3[C@H](c3ccccc3)[C@]2(C)C1=O	12	28	/	/	/	10
Cc1ccc(-c2cc(C(=O)OCC(=O)N(C)C3CCS(=O)(=O)C3)c3ccccc3n2)o1 (centres undefined)	22	2	-61	1	78*	25
CCC(C)NC(=O)C1CCC(CNS(=O)(=O)c2ccc3c(c2)N(C(C)=O)CCO3)CC1 (centres undefined)	-1	0	/	/	/	-1
CCN(C(=O)COC(=O)c1cc(-c2cccs2)nc2ccccc12)C1CCS(=O)(=O)C1 (centres undefined)	5	6	-24	0	2	1
C=CCN(C(=O)CSC1=NC(=O)CN1C(C)=O)c1nc(C)c(-c2ccccc2)s1	0	1	-53	-2	25	-3
CCOC(=O)c1ccc(-c2nnc(-c3ccc(Cl)cc3Cl)o2)cc1	2	7	3	2	3	5
O=C(COC(=O)Cc1cccs1)NCC(=O)Nc1ccc(F)cc1	0	-3	/	/	/	1
COc1ccc(/C=C(\C#N)C(=O)OCC(=O)NCc2ccccc2)cc1	4	1	-22	-4	7	4
O=S(=O)(c1ccc(Br)s1)N1CCNCC1	15	0	-8	/	20	8
COc1ccc(-c2ccc(CCC(=O)O)n2NC(=O)c2cccs2)cc1	0	-7	-43	0	3	0
CC(C)OC(=O)/C(C#N)=C/c1cn(Cc2ccccc2)c2ccccc12	-4	0	-2	-4	-11	-2
O=S(=O)(Cc1ccccc1)C1CCCCC1O (centres undefined)	-6	6	-10	/	-10	-2
COc1ccccc1/C=C/C=c1\sc2nc(=O)c(Cc3ccccc3)nn2c1=O	20	-7	-35	/	51*	7
Cc1ccc(/C=C/C2=Cc3c(sc(NC(=O)CSc4n[nH]c(N)n4)c3C#N)C(C)(C)C2)o1	61*	37*	-30	8	97*	54*
C/C(=N\NC(=O)c1cc(-c2cccc([N+](=O)[O-])c2)n[nH]1)c1ccccc1O	18	13	73*	0	58*	-7
COc1ccc(/C=N/Nc2ncnc3c2[nH]c2ccccc23)c(OC)c1OC	-9	0	49	-5	55*	-5
